This is an account of results in PubChem BioAssay (EPA / NIEHS).

Structures are written as SMILES. Records with an inconclusive call do not appear. Some structures have more than one record in an assay (separate samples or runs), and their calls can disagree. Calls of active or inactive are those of the source. The calls were made as follows, unless noted: active = hit-call score of the fitted dose curve at least 0.9, where 1 is the maximum; inactive = score below 0.9.

Read-out in assay [1]: Intercellular Adhesion Molecule 1 (ICAM1), ICAM1 (gene 3383)
Description: BSK_3C_ICAM1: BioMAP Diversity Plus: 3C Assay for Intercellular Adhesion Molecule 1 (ICAM1) Biomarker Activity (AID 2283003). As to conditions: primary human endothelial cells (HUVEC); actives raise or lower the signal. Put shortly: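 HUVEC primary cells stimulated under 3C conditions; ICAM1 measured by ELISA 24 h after compound dosing. Curves fitted bidirectionally against the DMSO baseline. Overt cytotoxicity checked by SRB staining of parallel cultures.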

Assay [2] has as its target Retinoic acid receptor alpha (Homo sapiens) (UniProt P10276). Description: ATG_RARa_TRANS: Attagene TRANS-FACTORIAL HepG2 Assay for human Retinoic Acid Receptor alpha (RARa) (AID 2283005; active = hit-call score of the fitted dose curve at least 0.9, where 1 is the maximum). In outline: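 Reporter transcripts, measured by RT-PCR with fluorescent labeling and capillary electrophoresis after 24 h dosing, reflect activity of an exogenous human RARa–GAL4 fusion in transiently transfected HepG2. Fitted for increase relative to DMSO.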

Assay [3] can be described thus: BSK_3C_Proliferation: Cell Proliferation Assessment in the BioMAP Diversity Plus: 3C Assay (AID 2283006).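 As to AC50: potency may reflect either rise or fall in cell number versus DMSO.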 The following applies: primary human endothelial cells (HUVEC). Put shortly:
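Subconfluent HUVEC (3C system) cultured with chemical; relative cell number read at 48 h by sulforhodamine B total-protein staining (0.1% SRB after 10% TCA fixation, 560 nm). Bidirectional fit relative to DMSO.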

The target in assay [4] is Peroxisome proliferator-activated receptor gamma (Homo sapiens) (UniProt P37231). Description: ATG_PPARg_TRANS: Attagene TRANS-FACTORIAL HepG2 Assay for human Peroxisome Proliferator-activated Receptor-gamma (PPARg) (AID 2283007; active = hit-call score of the fitted dose curve at least 0.9, where 1 is the maximum). In outline: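 Twenty-four hours after chemical dosing of transiently transfected HepG2 cells, isolated RNA was converted to cDNA, reporter sequences amplified and 6-FAM-labelled, then HpaI-digested and analysed by capillary electrophoresis. Signal increase against DMSO was fitted.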

Assay [5] deals with Nuclear receptor subfamily 1 group I member 2 (Homo sapiens) (UniProt O75469). The experiment in a line: ATG_PXR_TRANS: Attagene TRANS-FACTORIAL HepG2 Assay for human Pregnane X Receptor (PXR) (AID 2283008; active = hit-call score of the fitted dose curve at least 0.9, where 1 is the maximum). Put shortly:
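Fluorescence intensity of FAM-labelled, HpaI-digested reporter amplicons, separated by capillary electrophoresis, quantifies induction. HepG2 cells with PXR-Gal4 trans-reporter system were exposed 24 h; DMSO defines baseline.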

The target in assay [6] is human Retinoid X Receptor beta (RXRb), RXRB (gene 6257) (UniProt P28702). Description: ATG_RXRb_TRANS: Attagene TRANS-FACTORIAL HepG2 Assay for human Retinoid X Receptor beta (RXRb) (AID 2283013; active = hit-call score of the fitted dose curve at least 0.9, where 1 is the maximum). Put shortly: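 HepG2 cells were transiently transfected with multiplexed GAL4-UAS reporters and a chimeric RXRb-Gal4 construct, then exposed for 24 h. Reporter mRNA was quantified by RT-PCR, FAM labeling, HpaI digestion and capillary electrophoresis; gain of signal was scored against DMSO.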

For assay [7], the target named is human Thyroid Receptor alpha (THRa1), THRA (gene 7067) (UniProt P10827). Description: ATG_THRa1_TRANS: Attagene TRANS-FACTORIAL HepG2 Assay for human Thyroid Receptor alpha (THRa1) (AID 2283014; active = hit-call score of the fitted dose curve at least 0.9, where 1 is the maximum). Put shortly:
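HepG2 cells transiently transfected with multiplexed GAL4-UAS reporter units for exogenous chimeric THRa1-Gal4; reporter mRNA measured 24 h after dosing by RT-PCR, 6-FAM labelling, HpaI digestion and capillary electrophoresis. Gain-of-signal fitted versus DMSO baseline.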

Read-out in assay [8]: E-selectin (Homo sapiens) (UniProt P16581)
Description: BSK_3C_Eselectin: BioMAP Diversity Plus: 3C Assay for Eselectin Biomarker Activity (AID 2283015).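 Also: cell surface E-selectin protein quantified by ELISA 24 h after dosing.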 The following applies: primary human endothelial cells (HUVEC); actives raise or lower the signal. In outline: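 Primary human umbilical vein endothelial cells (3C system) were dosed with chemical and cell-surface E-selectin measured by ELISA 24 h later. Bidirectional curve fitting used DMSO as negative control and baseline.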

Read-out in assay [9]: Interleukin-1 alpha (IL1a), IL1A (gene 3552)
Description: BSK_BE3C_IL1a: BioMAP Diversity Plus: BE3C Assay for Interleukin-1 alpha (IL1a) Biomarker Activity (AID 2283016). The following applies: primary human bronchial epithelial cells; actives raise or lower the signal. Put shortly: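 Human primary bronchial epithelial cells, 24 h chemical exposure; IL-1a quantified by ELISA, fitted bidirectionally against DMSO. Cytotoxicity assessed in parallel by SRB total-protein staining at the time of measurement.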

Read-out in assay [10]: Monocyte Chemoattractant Protein-1 (MCP1), CCL2 (gene 6347)
The experiment in a line: BSK_3C_MCP1: BioMAP Diversity Plus: 3C Assay for Monocyte Chemoattractant Protein-1 (MCP1) Biomarker Activity (AID 2283017). The following applies: primary human endothelial cells (HUVEC); actives raise or lower the signal. Put shortly: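 Primary human umbilical vein endothelial cells (3C system) were exposed to test chemical for 24 h, after which MCP-1 was quantified by ELISA. Activity was fitted bidirectionally against DMSO as negative control and baseline.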

Read-out in assay [11]: Monocyte Chemoattractant Protein-1 (MCP1), CCL2 (gene 6347)
Description: BSK_4H_MCP1: BioMAP Diversity Plus: 4H Assay for Monocyte Chemoattractant Protein-1 (MCP1) Biomarker Activity (AID 2283018). The following applies: primary human endothelial cells (HUVEC); actives raise or lower the signal. In outline: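 Human umbilical vein endothelial cells (4H system) exposed to chemicals for 24 h in 96-well format. MCP-1 measured by ELISA; bidirectional fitting against DMSO, with SRB total-protein staining in parallel cultures for cytotoxicity.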

Read-out in assay [12]: Interleukin-8 (IL8), CXCL8 (gene 3576)
Description: BSK_3C_IL8: BioMAP Diversity Plus: 3C Assay for Interleukin-8 (IL8) Biomarker Activity (AID 2283020). The following applies: primary human endothelial cells (HUVEC); actives raise or lower the signal. Put shortly: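 Primary human umbilical vein endothelial cells were dosed for 24 h. IL-8 was quantified by ELISA and fitted bidirectionally against DMSO. Cytotoxicity was assessed in parallel cultures by SRB staining at 560 nm.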

Read-out in assay [13]: Monokine induced gamma interferon (MIG), CXCL9 (gene 4283)
The experiment in a line: BSK_3C_MIG: BioMAP Diversity Plus: 3C Assay for Monokine induced gamma interferon (MIG) Biomarker Activity (AID 2283021). As to conditions: primary human endothelial cells (HUVEC); actives raise or lower the signal. In outline: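 HUVEC primary endothelial cultures dosed with chemical; MIG quantified by ELISA at 24 h. Data fitted bidirectionally against DMSO control, with parallel SRB total-protein staining for cytotoxicity.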

Assay [14] concerns the target human Peroxisome Proliferator-activated Receptor delta (PPARd), PPARD (gene 5467) (UniProt Q03181). Description: ATG_PPARd_TRANS: Attagene TRANS-FACTORIAL HepG2 Assay for human Peroxisome Proliferator-activated Receptor delta (PPARd) (AID 2283002; active = hit-call score of the fitted dose curve at least 0.9, where 1 is the maximum). In outline: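 Cell-based TRANS reporter: HepG2, transient MRTU transfection, 24 h exposure. Readout = reporter mRNA (RT-PCR/CE, 6-FAM). Gain-of-signal fit vs DMSO control.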

In assay [15] the target is human RAR-related Orphan Receptor gamma (RORg), RORC (gene 6097) (UniProt P51449). The experiment in a line: ATG_RORg_TRANS: Attagene TRANS-FACTORIAL HepG2 Assay for human RAR-related Orphan Receptor gamma (RORg) (AID 2283011; active = hit-call score of the fitted dose curve at least 0.9, where 1 is the maximum). Put shortly: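 Readout: reporter transcript induction (RT-PCR, fluorescent primer extension, capillary electrophoresis) after 24 h compound exposure of transiently transfected HepG2 cells carrying a RORg-Gal4 chimera and GAL4-UAS reporters; DMSO served as baseline, with increasing signal fitted.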

Read-out in assay [16]: Human Leukocyte Antigen - DR isotype (HLADR), HLA-DRA (gene 3122)
The experiment in a line: BSK_3C_HLADR: BioMAP Diversity Plus: 3C Assay for Human Leukocyte Antigen - DR isotype (HLADR) Biomarker Activity (AID 2283019). As to conditions: primary human endothelial cells (HUVEC); actives raise or lower the signal. In outline: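 Primary human umbilical vein endothelial cells (3C system) were dosed with compound and cell-surface HLA-DR was quantified by ELISA at 24 h. Activity was fitted bidirectionally against DMSO as negative control and baseline.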

For assay [17], the target named is human Retinoic Acid Receptor beta (RARb), RARB (gene 5915) (UniProt P10826). The experiment in a line: ATG_RARb_TRANS: Attagene TRANS-FACTORIAL HepG2 Assay for human Retinoic Acid Receptor beta (AID 2283004; active = hit-call score of the fitted dose curve at least 0.9, where 1 is the maximum). In outline:
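HepG2 cells transiently transfected with multiplexed GAL4-UAS reporter units expressing chimeric NR–Gal4 fusions; 24 h compound exposure. Reporter mRNA quantified by RT-PCR, 6-FAM labelling, HpaI digestion and capillary electrophoresis; gain-of-signal fitted against DMSO baseline.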

The target in assay [18] is human RAR-related Orphan Receptor beta (RORb), RORB (gene 6096) (UniProt Q92753). Description: ATG_RORb_TRANS: Attagene TRANS-FACTORIAL HepG2 Assay for human RAR-related Orphan Receptor beta (RORb) (AID 2283010; active = hit-call score of the fitted dose curve at least 0.9, where 1 is the maximum). Put shortly:
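HepG2 cells transiently transfected with GAL4-UAS reporter units expressing chimeric NR-Gal4 protein; reporter mRNA measured 24 h after dosing by RT-PCR, 6-FAM labelling and capillary electrophoresis. Gain-of-signal fitted relative to DMSO baseline.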

E-selectin (Homo sapiens), sequence (P16581 whole entry, looked up): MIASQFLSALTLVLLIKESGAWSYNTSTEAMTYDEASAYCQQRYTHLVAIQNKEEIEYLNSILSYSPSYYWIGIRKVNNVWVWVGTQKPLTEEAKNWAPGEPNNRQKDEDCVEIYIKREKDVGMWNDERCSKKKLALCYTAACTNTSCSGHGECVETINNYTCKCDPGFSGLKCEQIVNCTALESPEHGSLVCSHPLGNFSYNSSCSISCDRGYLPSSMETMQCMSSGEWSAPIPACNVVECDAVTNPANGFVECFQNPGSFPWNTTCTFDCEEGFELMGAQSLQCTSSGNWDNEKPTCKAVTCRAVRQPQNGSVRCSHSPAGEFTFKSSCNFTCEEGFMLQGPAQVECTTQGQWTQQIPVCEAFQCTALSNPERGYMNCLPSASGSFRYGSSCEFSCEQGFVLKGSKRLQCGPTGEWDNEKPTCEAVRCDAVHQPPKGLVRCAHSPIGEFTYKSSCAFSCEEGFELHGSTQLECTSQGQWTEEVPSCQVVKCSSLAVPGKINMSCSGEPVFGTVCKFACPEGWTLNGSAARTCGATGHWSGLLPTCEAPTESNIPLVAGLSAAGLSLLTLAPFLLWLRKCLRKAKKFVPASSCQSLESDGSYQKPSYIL
human Peroxisome Proliferator-activated Receptor delta (PPARd), PPARD (gene 5467), sequence (Q03181 whole entry, looked up): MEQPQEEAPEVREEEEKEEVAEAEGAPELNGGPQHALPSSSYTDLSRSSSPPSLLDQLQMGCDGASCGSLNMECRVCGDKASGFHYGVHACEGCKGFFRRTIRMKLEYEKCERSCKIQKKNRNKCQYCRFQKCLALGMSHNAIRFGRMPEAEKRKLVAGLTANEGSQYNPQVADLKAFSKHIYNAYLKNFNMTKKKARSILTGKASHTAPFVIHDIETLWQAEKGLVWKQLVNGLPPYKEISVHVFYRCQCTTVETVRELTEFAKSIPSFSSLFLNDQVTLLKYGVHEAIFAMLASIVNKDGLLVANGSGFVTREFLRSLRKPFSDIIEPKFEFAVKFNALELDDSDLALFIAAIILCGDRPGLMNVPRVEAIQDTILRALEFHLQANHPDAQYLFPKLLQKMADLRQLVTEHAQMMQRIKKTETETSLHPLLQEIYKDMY
human Retinoid X Receptor beta (RXRb), RXRB (gene 6257), sequence (P28702 whole entry, looked up, the tested form may be a part): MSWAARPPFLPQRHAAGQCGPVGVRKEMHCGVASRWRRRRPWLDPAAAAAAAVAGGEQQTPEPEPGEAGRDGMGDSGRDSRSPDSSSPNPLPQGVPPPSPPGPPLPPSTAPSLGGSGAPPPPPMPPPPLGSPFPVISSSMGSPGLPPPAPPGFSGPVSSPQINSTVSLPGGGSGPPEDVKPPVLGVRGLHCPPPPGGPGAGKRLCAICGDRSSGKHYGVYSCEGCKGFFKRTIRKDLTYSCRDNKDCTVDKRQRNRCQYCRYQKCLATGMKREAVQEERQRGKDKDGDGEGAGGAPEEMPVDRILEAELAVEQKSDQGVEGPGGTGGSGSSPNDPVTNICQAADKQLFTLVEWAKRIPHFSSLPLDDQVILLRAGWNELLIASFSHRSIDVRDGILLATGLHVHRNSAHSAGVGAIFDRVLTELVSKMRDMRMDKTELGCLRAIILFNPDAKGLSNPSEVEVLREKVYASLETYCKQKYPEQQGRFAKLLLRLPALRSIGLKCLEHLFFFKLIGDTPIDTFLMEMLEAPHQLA
Retinoic acid receptor alpha (Homo sapiens), sequence (P10276 whole entry, looked up, the tested form may be a part): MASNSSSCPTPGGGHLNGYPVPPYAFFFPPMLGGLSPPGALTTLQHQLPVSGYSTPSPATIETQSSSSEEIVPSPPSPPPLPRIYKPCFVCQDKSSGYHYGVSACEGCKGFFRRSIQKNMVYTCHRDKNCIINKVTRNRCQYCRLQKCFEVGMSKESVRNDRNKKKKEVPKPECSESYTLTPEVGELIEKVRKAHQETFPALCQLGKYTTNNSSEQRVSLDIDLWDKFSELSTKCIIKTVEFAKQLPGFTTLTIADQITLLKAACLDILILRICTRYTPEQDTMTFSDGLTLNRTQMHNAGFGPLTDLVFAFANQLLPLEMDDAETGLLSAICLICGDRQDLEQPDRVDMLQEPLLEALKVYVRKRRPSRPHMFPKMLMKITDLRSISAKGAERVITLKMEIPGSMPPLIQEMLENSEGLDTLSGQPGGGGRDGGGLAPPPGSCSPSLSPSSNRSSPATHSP
human Thyroid Receptor alpha (THRa1), THRA (gene 7067), sequence (P10827 whole entry, looked up, the tested form may be a part): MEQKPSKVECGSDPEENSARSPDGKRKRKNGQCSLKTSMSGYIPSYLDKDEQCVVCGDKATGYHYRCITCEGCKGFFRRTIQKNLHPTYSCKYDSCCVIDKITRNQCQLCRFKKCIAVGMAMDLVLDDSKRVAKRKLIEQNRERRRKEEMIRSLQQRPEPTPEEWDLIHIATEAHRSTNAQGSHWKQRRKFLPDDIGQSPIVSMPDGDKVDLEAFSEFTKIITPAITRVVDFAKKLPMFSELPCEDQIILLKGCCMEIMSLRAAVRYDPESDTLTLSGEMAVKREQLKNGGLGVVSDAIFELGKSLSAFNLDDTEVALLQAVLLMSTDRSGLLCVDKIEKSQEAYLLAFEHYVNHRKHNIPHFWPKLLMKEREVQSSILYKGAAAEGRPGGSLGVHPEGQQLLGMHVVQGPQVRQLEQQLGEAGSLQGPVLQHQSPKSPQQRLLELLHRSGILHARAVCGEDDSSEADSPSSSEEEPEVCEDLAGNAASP
Nuclear receptor subfamily 1 group I member 2 (Homo sapiens), sequence (O75469 whole entry, looked up, the tested form may be a part): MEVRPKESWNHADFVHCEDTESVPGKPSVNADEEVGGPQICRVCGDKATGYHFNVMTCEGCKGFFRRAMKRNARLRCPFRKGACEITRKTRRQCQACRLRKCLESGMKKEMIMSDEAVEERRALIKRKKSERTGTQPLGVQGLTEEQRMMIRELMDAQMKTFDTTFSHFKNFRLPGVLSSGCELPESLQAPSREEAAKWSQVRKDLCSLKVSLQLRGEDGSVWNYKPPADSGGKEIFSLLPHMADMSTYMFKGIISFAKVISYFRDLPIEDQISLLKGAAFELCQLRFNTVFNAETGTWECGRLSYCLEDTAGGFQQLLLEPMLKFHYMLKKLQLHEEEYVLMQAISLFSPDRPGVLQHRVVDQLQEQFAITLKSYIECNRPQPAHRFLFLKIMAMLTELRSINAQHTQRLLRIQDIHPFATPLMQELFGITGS
Peroxisome proliferator-activated receptor gamma (Homo sapiens), sequence (P37231 whole entry, looked up): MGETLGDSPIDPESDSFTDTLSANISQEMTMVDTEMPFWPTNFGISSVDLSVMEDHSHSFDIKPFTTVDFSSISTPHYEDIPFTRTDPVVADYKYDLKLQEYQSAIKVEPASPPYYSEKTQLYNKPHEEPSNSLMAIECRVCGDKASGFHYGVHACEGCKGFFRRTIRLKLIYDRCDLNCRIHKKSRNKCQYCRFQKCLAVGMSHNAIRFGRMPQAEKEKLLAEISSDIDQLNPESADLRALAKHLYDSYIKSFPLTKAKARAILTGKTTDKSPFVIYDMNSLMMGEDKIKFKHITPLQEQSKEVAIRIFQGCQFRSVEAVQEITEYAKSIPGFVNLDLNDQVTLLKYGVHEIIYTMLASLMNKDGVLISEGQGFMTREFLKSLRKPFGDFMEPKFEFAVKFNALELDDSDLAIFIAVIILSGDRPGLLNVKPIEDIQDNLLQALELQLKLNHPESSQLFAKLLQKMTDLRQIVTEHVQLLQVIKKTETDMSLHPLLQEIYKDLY
human RAR-related Orphan Receptor gamma (RORg), RORC (gene 6097), sequence (P51449 whole entry, looked up, the tested form may be a part): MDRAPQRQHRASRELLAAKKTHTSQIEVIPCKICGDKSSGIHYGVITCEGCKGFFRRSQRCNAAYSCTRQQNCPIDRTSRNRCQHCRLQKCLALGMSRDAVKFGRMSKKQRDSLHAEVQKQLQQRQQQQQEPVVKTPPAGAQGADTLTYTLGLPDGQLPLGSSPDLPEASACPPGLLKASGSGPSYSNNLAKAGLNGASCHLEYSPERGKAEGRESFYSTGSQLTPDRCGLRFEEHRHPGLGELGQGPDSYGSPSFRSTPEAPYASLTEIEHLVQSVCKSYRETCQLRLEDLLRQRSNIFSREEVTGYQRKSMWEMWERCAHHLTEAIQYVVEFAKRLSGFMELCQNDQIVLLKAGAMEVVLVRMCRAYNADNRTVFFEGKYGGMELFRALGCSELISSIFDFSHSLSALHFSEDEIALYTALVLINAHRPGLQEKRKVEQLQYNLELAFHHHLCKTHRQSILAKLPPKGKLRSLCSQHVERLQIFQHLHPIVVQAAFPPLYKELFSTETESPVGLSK
human Retinoic Acid Receptor beta (RARb), RARB (gene 5915), sequence (P10826 whole entry, looked up, the tested form may be a part): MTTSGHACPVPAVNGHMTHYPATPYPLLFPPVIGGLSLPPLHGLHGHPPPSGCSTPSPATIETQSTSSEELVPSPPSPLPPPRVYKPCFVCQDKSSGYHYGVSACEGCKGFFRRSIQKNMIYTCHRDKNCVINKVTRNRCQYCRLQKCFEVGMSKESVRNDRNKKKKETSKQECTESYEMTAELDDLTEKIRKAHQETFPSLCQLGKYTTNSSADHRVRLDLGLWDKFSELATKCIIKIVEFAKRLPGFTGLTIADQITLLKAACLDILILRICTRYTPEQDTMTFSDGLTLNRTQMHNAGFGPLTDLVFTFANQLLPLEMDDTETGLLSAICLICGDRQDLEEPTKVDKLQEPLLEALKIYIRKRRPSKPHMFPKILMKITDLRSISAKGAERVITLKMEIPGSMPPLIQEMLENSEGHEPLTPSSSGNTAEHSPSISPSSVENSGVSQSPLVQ
human RAR-related Orphan Receptor beta (RORb), RORB (gene 6096), sequence (Q92753 whole entry, looked up, the tested form may be a part): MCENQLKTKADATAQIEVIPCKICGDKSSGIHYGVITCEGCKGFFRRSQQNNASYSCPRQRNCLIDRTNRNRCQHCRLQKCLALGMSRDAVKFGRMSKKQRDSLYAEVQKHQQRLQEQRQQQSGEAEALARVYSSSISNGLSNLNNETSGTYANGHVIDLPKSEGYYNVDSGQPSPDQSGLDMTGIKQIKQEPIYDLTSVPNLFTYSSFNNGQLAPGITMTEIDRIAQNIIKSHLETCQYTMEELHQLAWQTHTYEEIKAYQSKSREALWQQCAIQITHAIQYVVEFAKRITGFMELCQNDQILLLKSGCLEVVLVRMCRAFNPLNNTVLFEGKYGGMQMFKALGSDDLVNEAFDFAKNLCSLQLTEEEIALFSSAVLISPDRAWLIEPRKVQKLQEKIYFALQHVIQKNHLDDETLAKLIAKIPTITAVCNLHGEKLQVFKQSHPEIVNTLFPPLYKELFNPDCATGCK

What is called AC50 is the concentration at which the activity in the assay is half-maximal. As for `Cc1ccc2oc(CN(Cc3ccccc3)C(=O)Nc3c(F)cc(F)cc3F)c(-c3ccc(Cl)cc3)c2c1`, the outcome in assay [1], in assay [2], in assay [4], in [6], in assay [7] and in assay [8] was inactive. Also, the outcome in assay [9], in assay [10], in assay [11], in [12] and in assay [13] was inactive. Besides, the results for the AC50 in assay [3] and in assay [5] were 7.43 µM (active) and 1.24 µM (active), respectively.

As for `O=C1O[C@H]([C@@H](O)CO)C(O)=C1O`, the call in assay [14], in [1], in [3], in assay [4], in assay [15] and in assay [6] was inactive. In addition, the compound was classed as inactive in assay [7], in [8], in assay [9], in assay [10], in assay [11] and in assay [16]. The result in [12] and in assay [13] was inactive. In assay [6], the AC50 was 35.9 µM (active).

With `CCO[Si](CCCNC(N)=O)(OCC)OCC`, the result in [1], in assay [2], in assay [3], in [15], in assay [6] and in [8] was inactive. The result in [9], in assay [10], in [11], in [16], in assay [12] and in [13] was inactive.

With `O=c1ccc2ccccc2o1`, the result in assay [1], in assay [2], in assay [3], in [8], in assay [9] and in assay [10] was inactive. Moreover, the result in assay [11], in assay [16], in assay [12] and in assay [13] was inactive.

As for `OCCO`, the compound was called inactive in assay [14], in assay [1], in assay [17], in [2], in [3] and in [5]. In addition, the compound was classed as inactive in assay [18], in [6], in assay [7], in [8], in assay [9] and in [10]. Further, the result in assay [11], in assay [16], in assay [12] and in assay [13] was inactive.
